PubChem BioAssay AID1259343 (VanderVen Lab, College of Veterinary Medicine, Cornell …, 2017)
In all, about 6,200 compounds went through this assay and about 2,900 (47%) were called active. So high a share suggests a set chosen from earlier hits. The list shows a part of the results. A number with no mark means an inactive call. No stated cut-off is given here; in the data, active means inhibition above about 50%; inactive means the rest.

Experiment: Mycobacterium tuberculosis growth inhibition, primary screen (AID 1259343)
Details: inhibition: at 10 µM, hits give high values; outcome: 10 uM

Row | SMILES | inhibition
1 | Clc1cccc(N2CCN(C3CCCN(Cc4ccc5nsnc5c4)C3)CC2)c1 (centres undefined) | 75.5% (active)
2 | N#CCc1ccc(Oc2ccc(C(=O)O)cc2)cc1 | 34.3%
3 | O=C(CCn1cncn1)Nc1ccc2c(c1)CCC2 | 87.1% (active)
4 | CCNc1nc(C(=O)N(C)Cc2ccc(Br)o2)cs1 | 8.37%
5 | O=C(NCc1ccc(S(=O)(=O)N2CCCCC2)cc1)NCc1cccc(C(F)(F)F)c1 | 91.4% (active)
6 | O=c1[nH]c(=O)n(CCC2=CCCCC2)c(O)c1C=C1C=CC=N1 | 89.4% (active)
7 | COCCOc1ccc(CNS(=O)(=O)c2ccc(F)c(Cl)c2)cc1 | 30.9%
8 | C=CCc1c(C)nc2c(-c3ccccc3)cnn2c1NCCN(C)C | inactive
9 | CN1CC(CNC(=O)OCc2ccccc2)CC2c3cccc4c3c(cn4C)CC21 (centres undefined) | 96.7% (active)
10 | Cc1cc(=O)[nH]c(NN=Cc2c3ccccc3cc3ccccc23)n1 | 49.1%
11 | O=c1[nH]n2c(=O)c3ccccc3nc2c2ccccc12 | 86% (active)
12 | CC(C)Cc1noc(Cn2cc(I)cn2)n1 | 91.5% (active)
13 | COc1ccc(NC(=O)c2csc(C)n2)cc1Cl | -17.7%
14 | Brc1cc(CNc2cccnc2N2CCCC2)cs1 | 21.1%
15 | COC(=O)c1ccc(CN(Cc2sccc2C)C2CC2)o1 | 98.5% (active)
16 | O=C(NCC1CCCC1)n1ccnc1 | 79.2% (active)
17 | Cc1ccc(NC2=C(Cl)C(=O)N(CC(C)C)C2=O)cc1 | 73.8% (active)
18 | CCCC1CCC(c2ccc(C#N)c(=O)[nH]2)CC1 (centres undefined) | 89.8% (active)
19 | Cc1ccc(C(=O)C(C#N)C(=O)C2CCCC(C(F)(F)F)C2)s1 (centres undefined) | 101% (active)
20 | Cc1cc(C)cc(NC(=O)c2ncn(-c3ccccc3C)n2)c1 | 77.4% (active)
21 | CSc1ccc(-c2nc(CN3CCN(c4cnccn4)CC3)c(C)o2)cc1 | inactive
22 | Cc1nc(C)c(CN2CCCC(C(=O)Nc3ccc(-c4cccc(F)c4)cc3)C2)nc1C (centres undefined) | 90.5% (active)
23 | O=C(NN=Cc1c[nH]c2ccc(Br)cc12)C1CC1 | 13.7%
24 | COc1cc(C(C)=O)ccc1Oc1cnccn1 | 3.02%
25 | Cc1cccc(-c2ccc(NC(=O)C3CCN(C(=O)CC4CCCC4)CC3)cc2)c1 | 89.3% (active)

Row | SMILES | inhibition
26 | CCCc1cc(=O)[nH]c(-n2nc(C)cc2NC(=O)c2cccc(OC)c2)n1 | 99.8% (active)
27 | COc1ccc(C(C)Nc2ccc(C#N)cn2)cc1F (centres undefined) | 94.3% (active)
28 | O=c1c(Cl)c(Cl)cnn1-c1ccc(NC2CC2)c(Cl)c1 | 91.2% (active)
29 | Cc1cc(NC(=O)CN2CCOC(C)C2)ccc1Br (centres undefined) | 16.5%
30 | O=C(Nc1ncc(Cl)s1)C1CC1c1ccco1 (centres undefined) | 86.5% (active)
31 | CC(C)c1ccc(Nc2cc3c(cn2)cc(-c2cccnc2)n3C)cc1 | 47.9%
32 | CCCCCCC1C(C#N)=C(N)SC(N)=C1C#N | 24.4%
33 | CCOc1ccccc1-n1nnc(C(=O)Nc2ccc(C(C)=O)cc2)c1C | 70% (active)
34 | O=C(Nc1cccc(-c2ccco2)c1)C1CCN(C(=O)Cc2ccsc2)CC1 | 95.1% (active)
35 | NC(=O)CSc1nnc(SCc2ccc(Cl)c(Cl)c2)s1 | 24.1%
36 | CCc1cc(=O)[nH]c(-n2nc(C)cc2NC(=O)C2CC(=O)N(c3ccc(C)c(C)c3)C2)n1 (centres undefined) | 101% (active)
37 | Oc1c(C(c2ccc(Cl)cc2)N2CCCC2)ccc2cccnc12 (centres undefined) | 92% (active)
38 | O=S(=O)(NCc1ccc(N2CCCC2)cc1)c1cccc(Br)c1 | 28.5%
39 | O=S(=O)(Nc1ccc(F)c(Cl)c1)c1ccc(Cl)s1 | 52.7% (active)
40 | N[C@H]1CN[C@H](C(=O)N2CC(N3CCCCC3)C2)C1 | -19.7%
41 | Cc1ccc(C)c(C=c2sc(=CC(=O)C(C)(C)C)[nH]c2=O)c1 | inactive
42 | O=C1OC(c2ccccc2Br)=NC1=Cc1ccc2ccccc2c1 | -28.9%
43 | c1cnn(-c2cncc(NCC3CCCCCCC3)n2)c1 | 49.9%
44 | OC1(c2ccccc2)CC(=NC2=NN(c3ccccc3)CC2)C=C1c1ccccc1 (centres undefined) | 84% (active)
45 | N#CC(C#N)=Cc1ccc(-c2ccc(F)cc2)o1 | -20.9%
46 | CCCC1CCCC(=C\c2ccc(OC)cc2)/C1=N\OC(=O)NCC (centres undefined) | 57% (active)
47 | O=C(NCCn1nc(-c2cccnc2)ccc1=O)Nc1ccc(C(F)(F)F)cc1 | 18.6%
48 | NC(=O)C1CCN(C(=O)CCc2ccsc2)CC1 | 90.9% (active)
49 | Clc1ccc(-c2nn3c4cc(N5CCNCC5)ccc4nc3c3ccccc23)cc1 | 92.9% (active)
